The record followed here is PubChem BioAssay AID624330 (Southern Research Specialized Biocontainment Screening …, 2012).

Where “and” joins values, the source holds several entries; their conditions need not be identical. Identical values can stand only once. Among all 340,000 compounds or so, about 2,100 (0.62%) were called active. Only a sample is shown. Entries with a potency or affinity are not part of this list. Unmarked numbers belong to inactive results.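 How the source made its calls: active means first-screen hits whose inhibition reached a set limit at any dose in the follow-up dose series; inconclusive means inhibition above the set first-screen limit but never retested; inactive means the rest.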

The target of this assay is Rac GTPase-activating protein 1 (Homo sapiens) (UniProt Q9H0H5). The assay can be described thus: blockers of MgcRacGAP-driven Rac1 GTP hydrolysis – biochemical, ADP Hunter fluorescence, primary and confirmatory, confirmation (AID 624330).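 Further: fluorescence reports GDP produced by GAP-driven GTP hydrolysis.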 The following applies: MgcRacGAP-stimulated Rac1 GTP hydrolysis, at 30 µM, stronger effect = higher value, GST-tagged Rac1 F28L mutant substrate.
Rac GTPase-activating protein 1 (Homo sapiens), sequence (Q9H0H5 whole entry, looked up): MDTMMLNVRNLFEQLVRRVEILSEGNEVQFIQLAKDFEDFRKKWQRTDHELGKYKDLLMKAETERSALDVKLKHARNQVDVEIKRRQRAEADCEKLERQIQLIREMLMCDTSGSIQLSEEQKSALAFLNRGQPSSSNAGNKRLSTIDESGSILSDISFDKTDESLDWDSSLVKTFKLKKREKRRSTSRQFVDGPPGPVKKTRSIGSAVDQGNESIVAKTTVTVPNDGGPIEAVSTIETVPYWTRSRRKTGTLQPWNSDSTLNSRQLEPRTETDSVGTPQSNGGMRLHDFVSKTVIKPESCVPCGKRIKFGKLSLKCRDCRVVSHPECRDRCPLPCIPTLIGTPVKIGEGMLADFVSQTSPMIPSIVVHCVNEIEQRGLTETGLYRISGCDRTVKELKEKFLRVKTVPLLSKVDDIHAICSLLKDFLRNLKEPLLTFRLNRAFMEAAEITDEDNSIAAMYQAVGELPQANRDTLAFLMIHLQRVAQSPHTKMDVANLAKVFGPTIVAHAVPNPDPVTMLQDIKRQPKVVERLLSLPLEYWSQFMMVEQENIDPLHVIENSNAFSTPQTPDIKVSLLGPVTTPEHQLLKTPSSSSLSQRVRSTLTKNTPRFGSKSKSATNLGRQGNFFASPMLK
As for `CC(=O)NCC1CCCN(Cc2cn(-c3ccccc3)nc2-c2ccc3c(c2)OCO3)C1` (configuration not stated), the inhibition (commonly the change of the read-out against control, counted positive when it falls) is -2.78%.
For the compound `O=C(CNC(=O)c1ccco1)N/N=C/c1ccc(O)c([N+](=O)[O-])c1`, the inhibition is 1.55%.
With `COc1cc(/C=N/NC(=O)c2cccs2)ccc1O` the figure was 9.66%; with `COc1cccc(/C=N/NC(=O)CNC(=O)c2ccco2)c1O`, 13.1%.
Under `COc1ccc(/C=N/NC(=O)CNC(=O)c2cccs2)cc1` stands 2.55%; under `O=S(=O)(c1cccc(S(=O)(=O)N2CCCC2)c1)N1CCCCC1`, -4.65%; under `O=C(COC(=O)/C=C/c1cccc(C(F)(F)F)c1)NC(c1ccccc1)c1ccccc1`, -0.08%.
As for `Cc1oc2ccccc2c1-c1cn2c(n1)SCC2`, the inhibition was 18.1%.
Under `COC(=O)c1[nH]c(C)c(/C(O)=C2\C(=O)C(=O)N(CCN(C)C)C2c2ccccc2OC)c1C` (configuration not stated) stands -0.13%; under `CC(C)(C)OC(=O)NCC(=O)NCC(=O)OCc1ccccc1`, 4.89%; under `CC1(c2cccc(Br)c2)NC(=O)N(CC(=O)Nc2ccc3c(c2)OCO3)C1=O` (configuration not stated), 8.04%.
Under `NS(=O)(=O)c1ccc(CCNCc2cc(Br)ccc2OCc2ccccc2F)cc1` stands 1.51%.
For the compound `COCC1CCCCN1Cc1cn[nH]c1-c1ccc(OC)cc1OC` (configuration not stated), the inhibition is -6.12%.
With `CC(NC(=O)COC(=O)c1cc(=O)c2ccccc2o1)c1ccccc1` (configuration not stated) the figure was 2.31%; with `OCC1(CC2CCCCO2)CCN(C/C=C/c2ccccc2)CC1` (configuration not stated), 1.66%.
With `COc1ccc(/C=C/CN2CCC(Oc3ccc(C(=O)N4CCCCC4)cc3)CC2)cc1` the figure was 7.82%; with `COc1ccccc1/C=C/CN1CCC(Oc2ccc(C(=O)N3CCCC3)cc2)CC1`, 7.28%.
As to `COc1cccc(CN2CCC(CO)(CC3CCCCO3)CC2)c1` (configuration not stated), the inhibition is 10.7%.
On to `O=C(NCC1CCCO1)c1ccccc1-c1nc(-c2ccc(Cl)cc2)no1` (configuration not stated), for which the inhibition was 10.3%.
Under `CC(C)(C)NC(=O)NC(=O)CSc1nnc(-c2ccccc2F)n1N` stands 11.7%; under `CC1(C)CC(O)C(C(O)c2cccc([N+](=O)[O-])c2)C(C)(C)N1` (configuration not stated), -4.29%.
Turning to `COC(=O)C1=C(C)N(Cc2ccco2)C(=O)/C1=C\c1ccc([N+](=O)[O-])cc1`, the inhibition is 40.1%.
Turning to `COC(=O)C1=C(C)N(CCc2ccc(OC)c(OC)c2)C(=O)/C1=C\c1ccc(O)cc1`, the inhibition is 27.5%.
`COC(=O)C1=C(C)N(Cc2ccc(C)cc2)C(=O)/C1=C\c1ccc(O)c(OC)c1`: the inhibition was -0.65%.
With `CCOc1cc(/C=C2\C(=O)N(Cc3ccc(C)cc3)C(C)=C2C(=O)OC)ccc1O` the figure was 13.1%.
For the compound `Cc1cccc(C(C)C)c1NC(=O)COC(=O)c1cc2ccccc2oc1=O`, the inhibition is 4.05%.
In the case of `CCOC(=O)C1CCN(C(=O)Cn2nc(C)n3nc(-c4ccc(OC)cc4)cc3c2=O)CC1`, the inhibition is 4.91%.
Turning to `CCOC(=O)C(O)(CC(=O)c1ccc(Cl)cc1)C(=O)OCC`, the inhibition is 3.02%.
Regarding `CCn1c(-c2ccccc2)csc1=Nc1ccc(S(=O)(=O)O)cc1`, the inhibition is 9.33%.
`OCCn1c(-c2ccccc2)csc1=Nc1ccccc1`: the inhibition was 7.22%.
Under `CCOC(=O)CC1CCCCN1C(=O)CCCn1nnnc1CN1CCOCC1` (configuration not stated) stands 7.71%; under `Cc1cccc(OCC(=O)N2CCN(C(=O)COc3ccc(Cl)cc3)CC2)c1`, 9.73%; under `CCOC(=O)N1CCN(C(=O)COc2ccc([N+](=O)[O-])cc2)CC1`, -2.93%.
For the compound `O=C(COc1ccc2ccccc2c1)N1CCCC1`, the inhibition is 7.41%.
For `Cc1ccc(OCC(=O)N2CCN(C(=O)c3ccc([N+](=O)[O-])cc3)CC2)cc1`, the inhibition is 4.34%.
With `Cc1cccc(OCC(=O)N2CCN(C(=O)Cc3ccccc3)CC2)c1` the figure was 8.65%.
With `O=C(COc1ccc2ccccc2c1)N1CCN(C(=O)c2cccnc2)CC1` the figure was 8.31%; with `CCn1ccnc1CN(C)C(=O)C1CCC(=O)N(Cc2cccc(C(F)(F)F)c2)C1` (configuration not stated), 4.11%.
Consider `COc1cc(NC(=O)COC(=O)CNS(=O)(=O)c2ccc(F)c(F)c2F)cc(OC)c1`, for which the inhibition is 9.27%.
With `COc1ccc(-n2nc(C(=O)NCC(=O)NCCN(C)C)c3ccccc3c2=O)c(OC)c1` the figure was 8.96%; with `Cc1nn(C)cc1CNC(=O)/C=C/c1cnn(C)c1`, -2.3%; with `O=[N+]([O-])c1ccc(N2CCCCC2)nc1N1CCCCC1`, 2.43%.
With `O=C(COC(=O)C1CCN(c2ccc(C(F)(F)F)cn2)CC1)NCc1ccccc1` the figure was 2.35%; with `CC12CCC(=O)N1C(C(=O)OCC(=O)Nc1ccc(S(N)(=O)=O)cc1)CS2` (configuration not stated), 0.82%; with `N#Cc1ccc(-c2csc(NC(=O)c3ccc(N4C(=O)CCC4=O)cc3)n2)cc1`, 6.12%.
With `O=c1/c(=C/c2cccc3ccccc23)sc2ncnn12` the figure was 17.9%.
With `CCCCOc1ccc(/C=c2\sc3ncnn3c2=O)cc1`, the inhibition is 8.68%.
`CN1CCN(C(=O)CN(C)S(=O)(=O)c2cc(Cl)ccc2Cl)CC1`: the inhibition was 1.86%.
`COc1ccccc1CNCC(=O)Nc1ccc(C(F)(F)F)cc1`: the inhibition is 25%.
Under `COc1ccccc1CNC(=O)Cc1ccc(C)cc1` stands 4.63%; under `O=C(CNCc1ccco1)Nc1ccccc1-n1cccc1`, 12.8%.
Under `COc1ccccc1CNCC(=O)Nc1ccc(C#N)cc1` stands 31.8%; under `COc1ccccc1CNC(=O)CNC(=O)N1CC(=O)Nc2ccccc21`, 10.5%; under `O=C1CN(C(=O)CNCc2ccccc2)c2ccccc2N1`, 23.4%.
Under `COc1ccccc1CNCc1ccc(C)cc1` stands 7.48%; under `COc1ccc(CNCC(=O)Nc2ccccc2-n2cccc2)cc1`, 36.5%; under `O=CNc1ccccc1Oc1ccccc1`, 8.55%.
With `Cc1ccc(N(C(=O)c2snc(C(N)=O)c2N)C(C(=O)NC2CCCC2)c2ccc(C)o2)cc1` (configuration not stated), the inhibition is 2.21%.
With `CC(=O)c1ccc(NC(=O)CSc2nnc(C3CC3)n2C)cc1` the figure was -6.69%.
Under `O=C(CSc1cn(CCNC(=O)c2ccc3ccccc3c2)c2ccccc12)NCc1ccco1` stands 11.1%; under `CC(C)C(=O)Nc1ccc2c(c1)nc1n2CCSC1`, 5.79%.
Under `CC1CCN(CC(O)COc2ccc(OCC(O)CN3CCC(C)CC3)cc2)CC1` (configuration not stated) stands 15.7%; under `Cc1ccccc1OCC(O)CN1CCC(C)CC1` (configuration not stated), 8.53%.
On to `Cn1ccnc1C(=O)c1cc(SCC(=O)N2CCOCC2)nc2ccccc12`, for which the inhibition is -0.39%.
With `S=C1SC2(CCCCCC2)NC2=C1CCCCC2` the figure was 8.68%; with `CCOC(=O)CCSc1nc(C)c2cc(C)ccc2n1`, 5.59%; with `Cc1ccc(Oc2coc3cc(OC(=O)c4cccs4)ccc3c2=O)cc1`, 1.09%.
For `Cc1c(O)ccc2c(=O)c(Oc3ccccc3)coc12`, the inhibition is 9.78%.
With `CC1NC(=O)c2cc3ccccc3cc2-n2c1nc1cc(Cl)ccc1c2=O` (configuration not stated), the inhibition is 9.82%.
In the case of `CC(Oc1ccc(Cl)cc1)C(=O)Nc1ccccc1N1CCOCC1` (configuration not stated), the inhibition is 2.3%.
Turning to `NN1C(=O)/C(=C2/Sc3ccccc3N2CCCS(=O)(=O)O)SC1=S`, the inhibition is 12.5%.
As for `CCN1/C(=C2/SC(=S)NC2=O)Sc2ccccc21`, the inhibition is 1.71%.
Under `CCOC(=O)N1CCN(S(=O)(=O)c2c(C)nc3sccn3c2=O)CC1` stands 8.06%.
With `COc1ccc(C=C2CS(=O)(=O)CC(=Cc3ccc(OC)cc3)C2=O)cc1` the figure was 8.37%; with `O=C1/C(=C\c2ccc([N+](=O)[O-])cc2)CCc2ccccc21`, 2.14%.
Under `O=[N+]([O-])c1ccc(N2CCN(S(=O)(=O)c3ccc(Cl)c(Cl)c3)CC2)cc1NCCN1CCOCC1` stands -6.11%.
Regarding `COc1ccccc1NC(=O)c1cc2ccc(O)cc2o/c1=N\O`, the inhibition is 16.6%.
Under `COc1ccc2o/c(=N\O)c(C(=O)Nc3ccc(C)cc3)cc2c1` stands 6.76%.
Regarding `CCOC(=O)C1=CN(Cc2cccc(-c3ccc(F)cc3)c2)S(=O)(=O)N(C)C1C` (configuration not stated), the inhibition is 8.9%.
Under `Cc1cc(C)nc(Nc2ccc(Cl)cc2C)n1` stands 4.71%; under `Cc1nc2sc(C(c3cccs3)N3CCC4(CC3)OCCO4)c(O)n2n1` (configuration not stated), 1.65%; under `Cc1cc(C)c2ccc(=O)n(CC(=O)N/N=C/c3ccccc3Cl)c2n1`, 5.91%.
`Cc1ccc(C)c2c1[nH]c1ccccc12`: the inhibition is 10.6%.
Under `COc1cc2[nH]c3ccccc3c2cc1C` stands -5.8%; under `Cc1ccc(C(C)C)c(OC/C(O)=C(\C#N)c2nc3ccccc3[nH]2)c1`, 6.88%; under `CC1(C)C(c2ccccc2)=[N+]([O-])C2(CCCCC2=O)N1O` (configuration not stated), 1.13%.
With `CCOC(=O)C1CCN(S(=O)(=O)CCNC(=O)c2ccc(F)cc2)CC1` the figure was 6.46%; with `Oc1ccc(N=Nc2ccc(Br)cc2)c(O)c1`, 12.2%; with `O=[N+]([O-])c1ccc(N=Nc2ccc(O)cc2O)cc1`, 7.64%.
`O=S(=O)(O)c1cccc2c(N=Nc3ccc(O)c4ncccc34)cccc12`: the inhibition is 18.4%.
In the case of `O=S(=O)(O)c1cc(O)ccc1O`, the inhibition is 4.04%.
For the compound `O=C(Cc1ccc(F)cc1)NC(Cc1c[nH]c2ccccc12)C(=O)O` (configuration not stated), the inhibition is -3.39%.
As for `Cc1c(Cl)cnc(NC(=O)CSc2nnnn2C)c1Cl`, the inhibition is 3.41%.
With `CC(=O)c1ccc2c(c1)N(CCCN(C)C)c1ccccc1S2` the figure was 12.4%.
Under `CN1CCN(CCCN2c3ccccc3Sc3ccc(C(F)(F)F)cc32)CC1` stands 7.89% and 12.7% and 6.18%.
With `CN(C)CCCN1c2ccccc2Sc2ccc(Cl)cc21`, the inhibition is 22% and 17.9%.
With `OCCN1CCN(CCCN2c3ccccc3Sc3ccc(Cl)cc32)CC1` the figure was 31.9%.
